Assay results: PubChem BioAssay AID463195 (Sanford-Burnham Center for Chemical Genomics, 2010)
Among all 330,000 compounds or so, about 4,600 (1.4%) were called active.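 How the source made its calls: active means inhibition of 40% or more at the single tested concentration; inactive means the rest.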 Many of the other results were omitted from the sample, so actives are more common in it than they were.

Experiment: wild-type TIM10 yeast growth inhibition – luminescence, uHTS, counter-screen for tim10-1 yeast inhibitor project, primary screen (AID 463195);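 further: wild-type TIM10 isogenic control strain grown at permissive 25 °C; 0% = DMSO yeast wells and 100% = minimal medium wells without yeast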
Conditions: S. cerevisiae TIM10 strain growth, BacTiter-Glo luminescence, 24 h; at 10 µM; hits give high values

Row | SMILES | inhibition
1 | O=C1NC(=O)C2C1C(c1ccc([N+](=O)[O-])cc1)=NN2Cc1ccccc1 (configuration not stated) | 46.2% (active)
2 | CCOc1ccccc1C1NC(=O)NC(C)=C1C(=O)OCc1ccco1 (configuration not stated) | 0.932% (inactive)
3 | COC(=O)c1c(NC(=O)C2CC(C)=C(C)CC2C(=O)O)sc2c1CCCCC2 (configuration not stated) | 20.6% (inactive)
4 | Cc1ccsc1C(=O)N[C@@H](C)c1nnc2ccccn12 | 0.47% (inactive)
5 | N/C(Cc1ccc([N+](=O)[O-])cc1)=N\OC(=O)C1CCCCC1 | 56% (active)
6 | O=C(Oc1ccc(F)cc1)N1CCOCC1 | 97.5% (active)
7 | Cc1cc(C)n(-c2nc(SCC(=O)N3CCCC3)c3c4c(sc3n2)CCCC4)n1 | 47.4% (active)
8 | Cc1ccc(N2C(=O)CC(NCc3ccc4c(c3)OCO4)C2=O)cc1Cl (configuration not stated) | 9.87% (inactive)
9 | COc1cc(C(=O)NCC(=O)N2CC=C(c3ccccc3)CC2)cc(OC)c1OC | 20.4% (inactive)
10 | COc1ccc(CNC(=O)C2CCN(C(=O)c3ccco3)CC2)cc1 | 6.55% (inactive)
11 | O=C1c2ccccc2C(=O)c2c1cccc2N1CCN(CCO)CC1 | 12.2% (inactive)
12 | NC(=O)NC(=O)C(OC(=O)CCNS(=O)(=O)c1ccccc1)c1ccccc1 (configuration not stated) | 14.9% (inactive)
13 | Cc1cc(C(C)(C)C)cc(C)c1N | -4.47% (inactive)
14 | CC(=O)Nc1ccc(C(=O)N(C2=NC(C)CS2)c2ccc(Cl)cc2)cc1 (configuration not stated) | 20.1% (inactive)
15 | COc1ccccc1/C=C/CN1CCC(CO)(Cc2ccccc2)CC1 | -1.7% (inactive)
16 | C=CC[C@H](CC(=O)OC(C)(C)C)C(=O)OC[C@H]1CCCN1C(=O)[C@H](CC=C)CC(=O)N(CCO)Cc1ccccc1 | 4.94% (inactive)
17 | CCn1c(=O)c(=O)n(CC)c2cc(S(=O)(=O)N3CCc4ccccc43)ccc21 | 14.7% (inactive)
18 | COc1ccc(Cl)cc1NC(=O)CN(C)CC(=O)Nc1ccc2c(c1)OCO2 | -6.17% (inactive)
19 | O=C(Nc1cccc(F)c1)[C@@H]1CCCN1 | -11.2% (inactive)
20 | Cc1ccc(N2C(=O)C3C4C=CC(CC4)C3C2=O)cc1Cl (configuration not stated) | 96.9% (active)
21 | COc1cc(/C=C/CO)cc(OC)c1O[C@@H]1O[C@H](CO)[C@@H](O)[C@H](O)[C@H]1O | -4.81% (inactive)
22 | CC[C@]12c3[nH]c4cc(CCC(=O)N(C)C)ccc4c3CCN1C(=O)[C@@H](CC(=O)NCc1ccco1)C[C@@H]2C(=O)N1CCN(C(=O)c2ccco2)CC1 | 12.2% (inactive)
23 | CSc1nc2nc(-c3cccc(C(F)(F)F)c3)ccn2n1 | -28% (inactive)

Row | SMILES | inhibition
24 | COc1ccc(-c2cc3n(n2)CCc2nc4ccccc4n2-3)cc1 | 17.5% (inactive)
25 | CC1(C)C(C=C(Cl)Cl)C1C(=O)N(Cc1ccc(Cl)cc1)C1CCS(=O)(=O)C1 (configuration not stated) | 17.4% (inactive)
26 | CN(C)C(=O)CCC(=O)N1CCCCC1C(=O)Nc1ccc(Oc2ccccc2F)cc1 (configuration not stated) | 3.39% (inactive)
27 | CCCCN(CCCC)CC(O)Cn1c2ccccc2c(=O)c2ccccc21 (configuration not stated) | -7.98% (inactive)
28 | Cc1ccc(NC(=S)N/N=C2/CCCc3c(C)cc(C)cc32)cc1 | -3.6% (inactive)
29 | Cc1ccc(Nc2cc(=O)n(C3CCCCC3)c(=O)[nH]2)cc1C | 4.8% (inactive)
30 | O=C(Cn1nc(CNc2ccc(Cl)cc2)[n+]2c1CCCCC2)c1ccc(Cl)cc1 | -4.18% (inactive)
31 | O=C1C2C3C=CC(C4CC34)C2C(=O)N1c1nccs1 (configuration not stated) | -2.66% (inactive)
32 | COc1ccc2[nH]cc(/C=C(/C#N)S(=O)(=O)c3ccccc3)c2c1 | 54.5% (active)
33 | CCCCN(CC)CCCNC(=O)c1ccc(CSc2nc3ccncc3[nH]2)cc1 | -7.87% (inactive)
34 | S=C(Nc1cccc(Cl)c1)Nc1ccc2c(c1)OCCO2 | 20.4% (inactive)
35 | COc1cccc(N(CC(=O)NCCSc2ccccn2)S(C)(=O)=O)c1 | -1.16% (inactive)
36 | CCOC(=O)c1cc2c(=O)[nH]c(C(Cl)(Cl)Cl)nc2o1 | 1.82% (inactive)
37 | Cc1cc(N2CCCC2)ccc1NC(=O)COc1ccc(Cl)cc1 | 4.1% (inactive)
38 | CC(C)c1ccc(NC(=O)COC(=O)c2ccc(CN3CCCC3=O)cc2)cc1 | 1.1% (inactive)
39 | Cc1cccc(NC(=O)c2ccc([N+](=O)[O-])o2)c1 | 60.3% (active)
40 | COc1cccc(OCc2cc(C(=O)N3CCN(C(=O)c4ccco4)CC3)no2)c1 | 97.6% (active)
41 | COc1ccc(N2C(=O)C3C(C2=O)C(C(=O)c2ccccc2)N2CCCC32)cc1 (configuration not stated) | 7.93% (inactive)
42 | COc1cccc(C(C(=O)NC2CCCC2)N(C(=O)c2ccco2)c2cccc(C(C)=O)c2)c1OC (configuration not stated) | 11.8% (inactive)
43 | COc1ccccc1-n1ccnc(SCC(=O)NC2CCCCC2)c1=O | 15.4% (inactive)
44 | Cc1cccc(-c2nc3ccc(C(=O)NCCN4CCN(C)CC4)cc3nc2-c2cccc(C)c2)c1 | 11.7% (inactive)
45 | COc1ccccc1N1N=C(c2cccs2)CC1c1ccccc1 (configuration not stated) | 23% (inactive)
46 | COC(=O)c1ccc(/C=C2/C(=O)Oc3ccccc32)cc1 | 25.7% (inactive)

Row | SMILES | inhibition
47 | O=[N+]([O-])c1cccc(Nc2c3ccccc3nc3ccccc23)c1 | 42.1% (active)
48 | CCCC(C(=O)N1CCOCC1)N1C(=O)C2C3C=CC(C3)C2C1=O (configuration not stated) | -10.3% (inactive)
49 | CCc1c(C)[nH]c(=S)c(C#N)c1C | 3.94% (inactive)
50 | O=C(CN1CCSCC1)N/N=C/c1ccc(F)cc1F | -5.91% (inactive)
51 | COC(=O)c1c(NC(=O)CN2CCN(S(=O)(=O)c3ccccc3[N+](=O)[O-])CC2)sc2c1CCC(C)C2 (configuration not stated) | 14.5% (inactive)
52 | CC(=O)Nc1ccc(N2C(=O)C3C4C=CC(CC4)C3C2=O)cc1 (configuration not stated) | 3.72% (inactive)
53 | CN(C)CCN(C(=O)C1=COCCO1)c1nc2ccc(Cl)cc2s1 | 79.4% (active)
54 | COc1ccc2c(c1)O/C(=C\c1ccccc1O)C2=O | 23.8% (inactive)
55 | S=C(NCc1ccc(Cl)cc1)NC12CC3CC(CC(C3)C1)C2 | 61.1% (active)
56 | COc1ccc(-n2cc(-c3ccccc3)c3c(=S)nc[nH]c32)cc1 | 33.8% (inactive)
57 | CCOC(=O)C(=CNc1cccc(C)n1)C(=O)OCC | -4.77% (inactive)
58 | COc1ccc(CNc2ncnc3ccccc23)cc1 | 2.62% (inactive)
59 | C=C1CCN([C@@H](Cc2ccccc2)C(=O)N2CCOCC2)S(=O)(=O)c2ccccc21 | 1.68% (inactive)
60 | Cc1ccc(OCC(=O)Nc2cccc3c2CCCC3)cc1C | 28.1% (inactive)
61 | OC(CNCC1CCCO1)Cn1c2ccc(Br)cc2c2cc(Br)ccc21 (configuration not stated) | 62.5% (active)
62 | Cc1cc2oc(=O)cc(CN3CCN(S(=O)(=O)c4cccs4)CC3)c2cc1C(C)C | -1.14% (inactive)
63 | COc1ccc2c(c1)cc1n2CCN=C1NN | 76.6% (active)
64 | Cc1cc(C)nc(S/C=C/C(=O)c2ccccc2)n1 | 49% (active)
65 | O=c1c2ccccc2nnn1CSc1nc2sc3c(c2c(=O)n1CC1CCCO1)CCC3 (configuration not stated) | 25.8% (inactive)
66 | O=C(Cc1ccc(-n2c(=O)c3sccc3n(Cc3ccc(F)cc3)c2=O)cc1)NCc1ccco1 | 8.88% (inactive)
67 | Cc1noc(C)c1NC(=O)Nc1cccc2c1O[C@H](CN(C)S(=O)(=O)c1c(C)noc1C)[C@@H](C)CN([C@H](C)CO)C2=O | 9.51% (inactive)
68 | O=C(CCNC(=O)c1ccc(Br)cc1)NCCCc1ccccc1 | -4.58% (inactive)
69 | O=C(NC(=O)c1ccccc1N1CCCCC1)Nc1ccc(Br)cc1 | 14.8% (inactive)

Row | SMILES | inhibition
70 | O=C(COC(=O)c1ccccc1Br)Nc1nnc(-c2ccccc2)o1 | -0.697% (inactive)
71 | N#CC1(C#N)C(C(=O)C23CC4CC(CC(C4)C2)C3)C12CCOCC2 (configuration not stated) | 44.3% (active)
72 | O=C(NC1(C(F)(F)F)NC(=O)N(C2CCCCC2)C1=O)c1ccco1 (configuration not stated) | -5.03% (inactive)
73 | COc1ccccc1C(=O)Nc1nc2nc(-c3ccccc3)cc(=O)n2[nH]1 | -9.51% (inactive)
74 | O=C(O)C1C2CC2CN1C(=O)c1ccc(Cl)cc1Cl (configuration not stated) | -17.4% (inactive)
75 | Cc1cc(=O)n2nc(N3CCCC(C(=O)N4CCN(C)CC4)C3)sc2n1 (configuration not stated) | 2.79% (inactive)
76 | N=c1n(Cc2ccc(Cl)cc2)c2ccccc2n1CC(O)c1ccco1 (configuration not stated) | 4.4% (inactive)
77 | CCCCNC(=O)C1CCC(=O)N1CCc1ccccc1 (configuration not stated) | -1.71% (inactive)
78 | CCC1C/C(=C/c2cccs2)C(=O)/C(=C/c2cccs2)C1 (configuration not stated) | 8.85% (inactive)
79 | Cc1ccc(SCCC(=O)Nc2cc(C)on2)cc1 | 4.66% (inactive)
80 | O=C(CSc1nc(O)c(Cc2ccccc2)c(=O)[nH]1)Nc1nc2c(s1)CCCC2 | -0.307% (inactive)
81 | CN(CC(=O)Nc1cccc(F)c1)C(=O)CC1CCCC1 | 7.55% (inactive)
82 | CC(=O)c1ccc(OC(=O)N2CCOCC2)cc1 | 9.97% (inactive)
83 | Cc1cccc(OCc2nnc(SCc3nc4cc(C(F)(F)F)ccc4c(=O)[nH]3)o2)c1 | 23% (inactive)
84 | O=C(Nc1nc(-c2ccco2)c(-c2ccco2)s1)c1ccco1 | 40.3% (active)
85 | COc1cc([N+](=O)[O-])ccc1NC(=O)COC(=O)CCOc1ccc(C)cc1 | 49% (active)
86 | CC1=C/C(=N\OS(=O)(=O)c2ccccc2)C=CC1=O | 69.4% (active)
87 | COc1ccc(C(=O)Nc2ccc(-n3nncc3C(C)(C)C)cc2)cc1 | 53.1% (active)
88 | Cc1ccccc1OCC(=O)Nc1ccc2c(c1)ncn2C | 2.51% (inactive)
89 | CC(=O)c1ccc(N2Cc3ccccc3C2)cc1 | 8.18% (inactive)
90 | Cc1cc2cc(CNC(=O)c3ccc(S(=O)(=O)N4CCOCC4)cc3)ccc2[nH]1 | 7.18% (inactive)
91 | CC(C)CC(=O)NC(=S)Nc1ccc(F)cc1F | 41.9% (active)
92 | Cn1c2c(c(=O)n(C)c1=O)C(c1cccc([N+](=O)[O-])c1)Nc1ccccc1O2 (configuration not stated) | -3.02% (inactive)
